{
  "source": "ChEMBL document CHEMBL2218924",
  "about": "“A broad activity screen in support of a chemogenomic map for kinase signalling research and drug discovery” (Biochem J, 2013)",
  "key": {"[1]": {"target": "T1, Ephrin type-A receptor 3 (Homo sapiens) (UniProt P29320)", "T1 sequence (whole entry)": "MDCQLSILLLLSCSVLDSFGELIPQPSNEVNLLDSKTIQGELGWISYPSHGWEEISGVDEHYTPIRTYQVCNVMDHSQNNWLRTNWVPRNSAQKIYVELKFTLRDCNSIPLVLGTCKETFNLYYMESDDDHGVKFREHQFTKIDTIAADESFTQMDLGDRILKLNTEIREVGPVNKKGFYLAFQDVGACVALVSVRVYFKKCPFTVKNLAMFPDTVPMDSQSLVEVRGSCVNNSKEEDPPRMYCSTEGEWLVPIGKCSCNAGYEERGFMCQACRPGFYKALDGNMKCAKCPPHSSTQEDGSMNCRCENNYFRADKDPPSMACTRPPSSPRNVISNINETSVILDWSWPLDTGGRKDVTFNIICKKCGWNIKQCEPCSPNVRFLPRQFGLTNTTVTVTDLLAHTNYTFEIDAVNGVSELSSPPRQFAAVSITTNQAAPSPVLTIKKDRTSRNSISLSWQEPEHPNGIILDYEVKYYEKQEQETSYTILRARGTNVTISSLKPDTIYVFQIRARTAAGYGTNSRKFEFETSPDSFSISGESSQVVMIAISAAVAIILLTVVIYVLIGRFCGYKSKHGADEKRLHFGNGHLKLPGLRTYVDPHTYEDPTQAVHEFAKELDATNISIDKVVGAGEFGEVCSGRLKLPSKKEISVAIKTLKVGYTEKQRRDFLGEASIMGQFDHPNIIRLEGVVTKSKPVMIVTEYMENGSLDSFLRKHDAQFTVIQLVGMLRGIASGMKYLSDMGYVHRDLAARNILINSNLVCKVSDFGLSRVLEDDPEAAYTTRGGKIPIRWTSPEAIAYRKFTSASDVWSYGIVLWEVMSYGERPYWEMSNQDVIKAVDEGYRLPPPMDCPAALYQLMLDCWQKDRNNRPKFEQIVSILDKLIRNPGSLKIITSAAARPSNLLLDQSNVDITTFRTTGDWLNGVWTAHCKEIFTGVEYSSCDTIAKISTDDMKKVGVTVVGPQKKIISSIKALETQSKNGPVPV", "conditions": "at 10 µM"}, "[2]": {"target": "Ephrin type-A receptor 4 (Homo sapiens) (UniProt P54764)", "sequence (P54764 whole entry)": "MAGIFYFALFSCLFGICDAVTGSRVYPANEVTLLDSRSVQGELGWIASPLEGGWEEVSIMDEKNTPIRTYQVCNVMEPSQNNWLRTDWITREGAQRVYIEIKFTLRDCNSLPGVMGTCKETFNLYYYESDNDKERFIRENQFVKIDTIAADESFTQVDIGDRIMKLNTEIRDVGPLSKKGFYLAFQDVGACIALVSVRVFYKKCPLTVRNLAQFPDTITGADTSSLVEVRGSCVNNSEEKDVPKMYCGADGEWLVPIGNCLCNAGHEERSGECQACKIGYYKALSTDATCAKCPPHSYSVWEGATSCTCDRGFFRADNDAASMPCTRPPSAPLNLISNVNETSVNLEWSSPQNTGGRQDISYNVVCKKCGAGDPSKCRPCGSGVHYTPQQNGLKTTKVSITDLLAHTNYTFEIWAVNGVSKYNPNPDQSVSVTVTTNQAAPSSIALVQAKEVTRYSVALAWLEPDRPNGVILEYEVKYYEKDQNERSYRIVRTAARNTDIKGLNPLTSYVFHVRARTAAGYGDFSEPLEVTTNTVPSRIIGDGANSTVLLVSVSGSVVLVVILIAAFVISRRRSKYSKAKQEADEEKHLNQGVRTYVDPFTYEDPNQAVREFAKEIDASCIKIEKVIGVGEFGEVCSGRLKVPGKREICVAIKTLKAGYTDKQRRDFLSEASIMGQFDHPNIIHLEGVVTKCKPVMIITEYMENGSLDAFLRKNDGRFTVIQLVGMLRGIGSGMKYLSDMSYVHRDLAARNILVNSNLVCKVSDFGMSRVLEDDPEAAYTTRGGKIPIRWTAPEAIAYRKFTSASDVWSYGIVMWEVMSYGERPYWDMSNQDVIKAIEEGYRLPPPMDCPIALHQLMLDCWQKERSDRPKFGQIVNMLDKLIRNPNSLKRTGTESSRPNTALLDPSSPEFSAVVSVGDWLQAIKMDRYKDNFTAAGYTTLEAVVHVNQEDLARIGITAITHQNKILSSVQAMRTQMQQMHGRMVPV", "conditions": "at 1 µM"}, "[3]": {"target": "Ephrin type-A receptor 4 (Homo sapiens) (UniProt P54764)", "conditions": "at 10 µM"}, "[4]": {"target": "Ephrin type-A receptor 5 (Homo sapiens) (UniProt P54756)", "sequence (P54756 whole entry)": "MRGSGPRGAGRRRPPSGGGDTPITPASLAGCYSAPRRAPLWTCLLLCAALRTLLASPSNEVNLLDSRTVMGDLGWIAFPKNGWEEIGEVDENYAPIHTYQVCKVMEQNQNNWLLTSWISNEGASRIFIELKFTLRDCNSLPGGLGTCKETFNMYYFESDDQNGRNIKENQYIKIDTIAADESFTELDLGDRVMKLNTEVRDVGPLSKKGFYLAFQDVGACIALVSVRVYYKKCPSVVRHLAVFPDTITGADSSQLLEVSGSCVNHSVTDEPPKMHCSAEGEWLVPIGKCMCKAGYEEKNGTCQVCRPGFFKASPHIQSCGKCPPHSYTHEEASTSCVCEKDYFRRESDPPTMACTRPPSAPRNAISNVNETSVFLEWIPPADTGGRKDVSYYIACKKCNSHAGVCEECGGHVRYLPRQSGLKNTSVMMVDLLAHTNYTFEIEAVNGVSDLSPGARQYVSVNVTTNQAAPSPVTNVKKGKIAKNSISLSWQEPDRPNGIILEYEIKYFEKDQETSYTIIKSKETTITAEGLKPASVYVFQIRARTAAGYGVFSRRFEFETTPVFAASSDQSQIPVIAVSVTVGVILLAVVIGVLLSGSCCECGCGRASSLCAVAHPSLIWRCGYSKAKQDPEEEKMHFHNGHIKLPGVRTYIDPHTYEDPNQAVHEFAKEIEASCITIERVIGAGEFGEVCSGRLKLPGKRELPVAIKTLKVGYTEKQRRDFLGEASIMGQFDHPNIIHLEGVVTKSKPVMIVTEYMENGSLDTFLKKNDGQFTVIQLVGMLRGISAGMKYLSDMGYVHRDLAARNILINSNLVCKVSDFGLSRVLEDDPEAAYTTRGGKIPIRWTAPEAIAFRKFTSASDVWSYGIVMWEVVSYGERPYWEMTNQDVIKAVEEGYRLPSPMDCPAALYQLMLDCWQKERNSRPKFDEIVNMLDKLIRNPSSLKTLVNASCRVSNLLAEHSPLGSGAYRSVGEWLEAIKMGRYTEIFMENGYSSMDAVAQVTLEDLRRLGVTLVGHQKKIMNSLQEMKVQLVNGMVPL", "conditions": "at 1 µM"}, "[5]": {"target": "Ephrin type-A receptor 5 (Homo sapiens) (UniProt P54756)", "conditions": "at 10 µM"}, "[6]": {"target": "Ephrin type-A receptor 7 (Homo sapiens) (UniProt Q15375)", "sequence (Q15375 28-998 limits assumed)": "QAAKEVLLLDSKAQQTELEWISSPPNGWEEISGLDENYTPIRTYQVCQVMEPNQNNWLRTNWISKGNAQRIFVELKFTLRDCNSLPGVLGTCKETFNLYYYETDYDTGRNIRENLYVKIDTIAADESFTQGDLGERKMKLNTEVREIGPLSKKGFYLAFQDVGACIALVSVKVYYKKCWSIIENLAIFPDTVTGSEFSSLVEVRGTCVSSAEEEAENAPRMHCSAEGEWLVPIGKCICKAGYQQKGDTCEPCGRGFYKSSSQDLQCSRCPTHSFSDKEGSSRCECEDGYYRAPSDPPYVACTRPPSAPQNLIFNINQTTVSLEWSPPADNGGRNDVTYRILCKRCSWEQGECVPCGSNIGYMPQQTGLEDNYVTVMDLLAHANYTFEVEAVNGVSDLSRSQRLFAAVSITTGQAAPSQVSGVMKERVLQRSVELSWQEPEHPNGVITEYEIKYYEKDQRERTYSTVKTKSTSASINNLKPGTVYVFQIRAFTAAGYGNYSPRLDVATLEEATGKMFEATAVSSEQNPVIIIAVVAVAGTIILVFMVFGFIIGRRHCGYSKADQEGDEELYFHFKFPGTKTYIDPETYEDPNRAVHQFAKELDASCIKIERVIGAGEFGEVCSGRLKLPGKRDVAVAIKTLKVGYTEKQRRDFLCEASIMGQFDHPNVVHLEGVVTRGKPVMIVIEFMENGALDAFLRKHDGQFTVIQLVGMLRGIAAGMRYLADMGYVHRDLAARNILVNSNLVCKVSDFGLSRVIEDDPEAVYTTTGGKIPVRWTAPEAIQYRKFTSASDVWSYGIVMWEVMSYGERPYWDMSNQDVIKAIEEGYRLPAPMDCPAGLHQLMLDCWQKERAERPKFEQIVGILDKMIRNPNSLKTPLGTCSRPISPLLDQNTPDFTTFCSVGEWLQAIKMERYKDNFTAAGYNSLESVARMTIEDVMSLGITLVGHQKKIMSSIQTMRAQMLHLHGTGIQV", "conditions": "at 1 µM"}, "[7]": {"target": "Ephrin type-A receptor 7 (Homo sapiens) (UniProt Q15375)", "conditions": "at 10 µM"}, "[8]": {"target": "T2, Ephrin type-A receptor 8 (Homo sapiens) (UniProt P29322)", "T2 sequence (whole entry)": "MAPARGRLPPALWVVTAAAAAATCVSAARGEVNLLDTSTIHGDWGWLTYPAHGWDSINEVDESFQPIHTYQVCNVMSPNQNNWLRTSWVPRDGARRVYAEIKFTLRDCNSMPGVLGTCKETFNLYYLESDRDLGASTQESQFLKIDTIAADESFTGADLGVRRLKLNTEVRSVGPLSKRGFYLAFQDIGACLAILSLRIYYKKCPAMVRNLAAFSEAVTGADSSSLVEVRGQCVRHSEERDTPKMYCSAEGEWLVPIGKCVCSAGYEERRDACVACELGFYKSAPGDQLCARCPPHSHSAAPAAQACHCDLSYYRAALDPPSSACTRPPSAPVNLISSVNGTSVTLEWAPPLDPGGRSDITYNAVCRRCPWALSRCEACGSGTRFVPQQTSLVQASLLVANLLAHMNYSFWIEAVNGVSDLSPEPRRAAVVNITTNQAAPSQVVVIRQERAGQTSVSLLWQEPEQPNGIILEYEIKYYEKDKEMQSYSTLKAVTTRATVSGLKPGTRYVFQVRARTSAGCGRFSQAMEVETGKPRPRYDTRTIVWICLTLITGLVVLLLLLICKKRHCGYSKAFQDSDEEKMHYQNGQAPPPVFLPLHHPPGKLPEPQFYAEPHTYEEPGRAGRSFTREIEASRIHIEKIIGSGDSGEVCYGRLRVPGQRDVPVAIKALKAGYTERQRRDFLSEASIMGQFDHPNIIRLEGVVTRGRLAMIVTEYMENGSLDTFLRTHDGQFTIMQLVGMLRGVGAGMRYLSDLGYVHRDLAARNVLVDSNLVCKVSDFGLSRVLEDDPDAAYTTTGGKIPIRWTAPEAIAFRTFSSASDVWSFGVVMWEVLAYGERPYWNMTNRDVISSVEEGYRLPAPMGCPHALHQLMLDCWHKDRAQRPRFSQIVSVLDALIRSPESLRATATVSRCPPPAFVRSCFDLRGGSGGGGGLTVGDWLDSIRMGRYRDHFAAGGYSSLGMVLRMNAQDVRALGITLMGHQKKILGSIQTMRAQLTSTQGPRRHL", "conditions": "at 1 µM"}, "[9]": {"target": "T2, Ephrin type-A receptor 8 (Homo sapiens)", "conditions": "at 10 µM"}, "[10]": {"target": "T3, Ephrin type-B receptor 1 (Homo sapiens) (UniProt P54762)", "T3 sequence (whole entry)": "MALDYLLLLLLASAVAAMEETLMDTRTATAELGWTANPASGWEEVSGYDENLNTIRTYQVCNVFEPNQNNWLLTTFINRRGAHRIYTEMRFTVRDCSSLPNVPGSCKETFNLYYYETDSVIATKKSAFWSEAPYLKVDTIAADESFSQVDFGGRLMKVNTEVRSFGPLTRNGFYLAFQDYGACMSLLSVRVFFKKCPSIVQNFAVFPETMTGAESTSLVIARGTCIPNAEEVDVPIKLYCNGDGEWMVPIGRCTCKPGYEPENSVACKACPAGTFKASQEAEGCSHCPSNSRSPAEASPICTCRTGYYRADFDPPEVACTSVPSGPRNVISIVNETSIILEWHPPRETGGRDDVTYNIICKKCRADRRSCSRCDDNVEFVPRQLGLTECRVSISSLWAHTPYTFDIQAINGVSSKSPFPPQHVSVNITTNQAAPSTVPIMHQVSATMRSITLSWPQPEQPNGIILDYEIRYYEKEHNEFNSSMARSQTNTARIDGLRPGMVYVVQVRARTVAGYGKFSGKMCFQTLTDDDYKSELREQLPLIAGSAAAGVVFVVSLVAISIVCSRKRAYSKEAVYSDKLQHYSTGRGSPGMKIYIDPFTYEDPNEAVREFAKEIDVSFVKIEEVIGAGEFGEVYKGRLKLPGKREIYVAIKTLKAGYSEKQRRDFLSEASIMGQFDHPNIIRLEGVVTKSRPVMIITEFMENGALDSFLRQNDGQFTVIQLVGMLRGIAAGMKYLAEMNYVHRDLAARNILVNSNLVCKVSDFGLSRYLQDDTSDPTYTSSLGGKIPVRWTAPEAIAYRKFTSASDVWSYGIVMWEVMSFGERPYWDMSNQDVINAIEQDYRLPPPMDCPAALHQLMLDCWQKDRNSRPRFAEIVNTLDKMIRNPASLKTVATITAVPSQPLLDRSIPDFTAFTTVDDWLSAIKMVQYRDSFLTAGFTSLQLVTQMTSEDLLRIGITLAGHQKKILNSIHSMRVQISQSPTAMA", "conditions": "at 1 µM"}},
  "data": [
    {"smiles": "O=C1c2ccccc2-[n+]2ccc3c([nH]c4ccccc43)c21", "values": [
      {"measurement": "residual activity", "setting": "[1]", "result": 81, "unit": "%"},
      {"measurement": "residual activity", "setting": "[2]", "result": 103, "unit": "%"},
      {"measurement": "residual activity", "setting": "[3]", "result": 104, "unit": "%"},
      {"measurement": "residual activity", "setting": "[4]", "result": 116, "unit": "%"},
      {"measurement": "residual activity", "setting": "[5]", "result": 102, "unit": "%"},
      {"measurement": "residual activity", "setting": "[6]", "result": 85, "unit": "%"},
      {"measurement": "residual activity", "setting": "[7]", "result": 79, "unit": "%"},
      {"measurement": "residual activity", "setting": "[8]", "result": 89, "unit": "%"},
      {"measurement": "residual activity", "setting": "[9]", "result": 85, "unit": "%"},
      {"measurement": "residual activity", "setting": "[10]", "result": 85, "unit": "%"}
    ]}
  ]
}
